In assay [1] the target is Albumin (Bos taurus) (UniProt P02769). The assay can be described thus: compounds binding labelled BSA control protein – biochemical, small-molecule microarray, Alexa647 label, 635/667 nm fluorescence, artefact control for SMM control protein annotation, profiling panel (AID 1118).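 Also: score merges 667 nm emission intensity and signal-to-noise per printed compound spot.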 The conditions noted are these: BSA-A647 binding, fluorescence 635 nm, higher = more signal.

Assay [2] in a line: probe aXIP binding to arrayed compounds – biochemical, NeuroSMM set, 635/667 nm fluorescence, primary screen (AID 1119).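 Also: probe is the protein aXip251-270 applied at 1 µg/mL to compound-printed slides; binding of probe to printed compounds measured as 667 nm fluorescence plus signal to noise.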 The note with it: small-molecule microarray, higher = more signal, called active from +8 up or from −8 down.
A short description of assay [3]: probe aNOTCH3 binding on compound microarray – biochemical, small-molecule microarray, 635/667 nm fluorescence, primary screen (AID 1120).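 Also: probe is a biotin-tagged antibody raised against NOTCH3 rather than NOTCH3 protein; score merges spot fluorescence near 667 nm with spot signal to noise.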 The note with it: higher = more signal.
The nature of assay [4]: probe aNOTCH2 binding on compound microarray – biochemical, small-molecule microarray, 635/667 nm fluorescence, primary screen (AID 1121).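 Also: score merges feature fluorescence read at 667 nm with its signal to noise.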 The conditions noted are these: higher = more signal.
In assay [5] the target is Carbonic anhydrase 2 (Homo sapiens) (UniProt P00918). The assay is described as follows: compounds binding carbonic anhydrase 2 – biochemical, small-molecule microarray, Alexa647-labelled CAII, profiling panel (AID 1122). The note with it: CAII-A647 binding fluorescence, higher = more signal.
Assay [6] in a line: COS7 lysate on small-molecule microarray, probe aHis, 635 nm (AID 1123).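 Also: z-score combines 667nm fluorescence intensity with signal-to-noise per printed compound spot.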 The conditions noted are these: COS7 cell lysate, fluorescence, higher = more signal.
Assay [7] in a line: probe aLAP1 signal on lysate-treated microarray – cell lysate, small-molecule microarray, COS7 lysate, primary screen (AID 1124).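 Also: lysate comes from COS7 cells expressing LAP1 and is applied at 0.3 µg/mL; score merges spot fluorescence near 667 nm with signal-to-noise over triplicate slides.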 The note with it: probe aLAP1, fluorescence, higher = more signal.
The subject of assay [8] is Sam68 (KHDRBS1). The assay is described as follows: compounds binding KHDRBS1 protein – biochemical, small-molecule microarray, 635 nm fluorescence, primary screen (AID 1125).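 Also: score merges 667 nm channel intensity with signal to noise over triplicate slides.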 The conditions noted are these: higher = more signal.
Assay [9] relates to Chordin-like protein 2 (CHRDL2). The assay can be described thus: compounds binding chordin-like 2 – biochemical, small-molecule microarray, 635 nm fluorescence, primary screen (AID 1126).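 Also: printed compound slides probed with Chrdl2 protein at 4 µg/mL for 1 h at 4 C; score merges 667 nm emission intensity with signal to noise over three replicate slides.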 The conditions noted are these: fluorescence 635 nm, higher = more signal.
Assay [10] concerns the target Concanavalin-A (Canavalia ensiformis) (UniProt P02866). The assay can be described thus: compounds binding concanavalin A lectin – biochemical, small-molecule microarray, Alexa647 label, 635 nm, artefact control for SMM control protein annotation, primary screen (AID 1127).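 Also: z combines 667 nm emission intensity with signal-to-noise across three replicate slides.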 The note with it: ConA-A647 binding fluorescence, higher = more signal.
Assay [11] is described as follows: compounds binding Alexa647 anti-His antibody – biochemical, small-molecule microarray, 635 nm fluorescence, artefact control for SMM control protein annotation, primary screen (AID 1128).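 Also: score merges feature fluorescence with signal-to-noise for each printed compound spot.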 The note with it: higher = more signal.
The test system of assay [12] is Human papillomavirus type 1a E7 protein (residues 1-88). The assay is described as follows: HPV1a E7 small-molecule binders, primary screen, biochemical, small-molecule microarray, residues 1-88, 635 nm (AID 1129). The note with it: small-molecule microarray binding, fluorescence 635 nm; higher = more signal.
The target of assay [13] is Focal adhesion kinase 1 (Homo sapiens) (UniProt Q05397). The assay is described as follows: PTK2 protein binding on printed compound slides – biochemical, small-molecule microarray, 635/667 nm fluorescence, BSA, DTT, primary screen (AID 1130).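 Also: composite of spot emission at 667 nm and signal to noise over triplicate slides.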 The conditions noted are these: 635 nm fluorescence, higher = more signal.
Chain of Focal adhesion kinase 1 (Homo sapiens) (Q05397 whole entry, looked up): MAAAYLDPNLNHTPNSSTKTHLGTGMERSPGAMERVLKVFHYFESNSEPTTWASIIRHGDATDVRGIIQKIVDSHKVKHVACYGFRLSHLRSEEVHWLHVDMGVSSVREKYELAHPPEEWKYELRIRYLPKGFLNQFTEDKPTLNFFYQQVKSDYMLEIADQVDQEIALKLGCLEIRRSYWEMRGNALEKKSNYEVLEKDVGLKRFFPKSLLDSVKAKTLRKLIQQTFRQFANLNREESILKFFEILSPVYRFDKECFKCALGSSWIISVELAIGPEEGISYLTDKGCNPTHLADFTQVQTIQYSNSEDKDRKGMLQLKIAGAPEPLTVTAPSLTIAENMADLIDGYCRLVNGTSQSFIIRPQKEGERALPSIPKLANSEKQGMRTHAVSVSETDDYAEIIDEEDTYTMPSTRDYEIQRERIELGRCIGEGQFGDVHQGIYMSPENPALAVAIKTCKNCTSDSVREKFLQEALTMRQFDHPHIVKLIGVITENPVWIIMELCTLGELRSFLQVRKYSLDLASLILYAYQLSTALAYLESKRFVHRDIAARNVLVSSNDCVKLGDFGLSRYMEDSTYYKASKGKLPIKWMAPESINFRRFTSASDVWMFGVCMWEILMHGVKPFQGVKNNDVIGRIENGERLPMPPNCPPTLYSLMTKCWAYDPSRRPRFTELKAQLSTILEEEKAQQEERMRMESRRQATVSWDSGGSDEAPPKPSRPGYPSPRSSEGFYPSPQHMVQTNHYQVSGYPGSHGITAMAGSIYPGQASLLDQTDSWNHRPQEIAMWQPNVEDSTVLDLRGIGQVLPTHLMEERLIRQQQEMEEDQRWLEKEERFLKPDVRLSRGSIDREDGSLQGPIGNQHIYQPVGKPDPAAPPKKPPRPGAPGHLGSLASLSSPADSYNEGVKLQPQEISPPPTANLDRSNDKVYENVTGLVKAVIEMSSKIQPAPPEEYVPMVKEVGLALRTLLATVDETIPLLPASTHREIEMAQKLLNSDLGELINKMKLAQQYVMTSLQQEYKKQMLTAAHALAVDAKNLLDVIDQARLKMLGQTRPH
Assay [14] deals with Fibrinogen (Alexa647-labelled). The assay can be described thus: Alexa647-fibrinogen binding to printed small molecules – biochemical, small-molecule microarray, 635/667 nm fluorescence, artefact control for SMM control-protein annotation, profiling panel (AID 1131).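 Also: z-score merges 667 nm fluorescence with per-spot signal-to-noise over triplicate slides.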 The note with it: fibrinogen-A647 binding fluorescence, higher = more signal.
The target of assay [15] is Follistatin (Homo sapiens) (UniProt P19883). The assay is described as follows: FST protein binding to printed compounds – biochemical, small-molecule microarray, 635/667 nm fluorescence, primary screen (AID 1132). The conditions noted are these: 635 nm fluorescence, higher = more signal.
Chain of Follistatin (Homo sapiens) (P19883 whole entry, looked up): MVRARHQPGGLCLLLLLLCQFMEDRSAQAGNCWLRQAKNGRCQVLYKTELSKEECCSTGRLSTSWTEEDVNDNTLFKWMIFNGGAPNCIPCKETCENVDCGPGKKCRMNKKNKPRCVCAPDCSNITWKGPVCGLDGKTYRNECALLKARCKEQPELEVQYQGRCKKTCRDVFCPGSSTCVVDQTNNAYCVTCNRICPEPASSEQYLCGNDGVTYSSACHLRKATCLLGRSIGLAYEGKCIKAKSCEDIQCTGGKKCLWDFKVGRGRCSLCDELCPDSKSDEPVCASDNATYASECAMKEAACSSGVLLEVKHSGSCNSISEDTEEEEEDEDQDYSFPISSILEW
Assay [16] has as its target Fibroblast growth factor 2 (Homo sapiens) (UniProt P09038). The assay can be described thus: basic fibroblast growth factor binding to printed compounds – biochemical, small-molecule microarray, 635/667 nm fluorescence, primary screen (AID 1133). The conditions noted are these: FGF2, fluorescence 635/667, higher = more signal.
Assay [17] can be described thus: JC-1 mitochondrial potential readout, lung cancer cells – cell-based, A549, JC-1 fluorescence, basal, 24 h, 100 nL, profiling panel (AID 1138).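 Also: A549 lung adenocarcinoma cells under basal conditions with no added stimulus; test concentration not given here.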 The note with it: higher = more signal.
Assay [18] deals with Lefty1. The assay is described as follows: Lefty1 protein binding to printed compounds – biochemical, small-molecule microarray, 635/667 nm fluorescence, primary screen (AID 1139). The note with it: fluorescence 635/667, higher = more signal.
Assay [19] relates to wheat germ agglutinin (Triticum aestivum), Alexa647-labelled. The assay can be described thus: Alexa647-WGA lectin binding to printed small molecules – biochemical, small-molecule microarray, 635/667 nm fluorescence, artefact control for SMM control-protein annotation, profiling panel (AID 1140).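 Also: score merges 667 nm feature emission with signal to noise over triplicate slides.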 The conditions noted are these: WGA-A647 binding, 635 nm fluorescence, higher = more signal.

For assay [20], the target named is Luciferin 4-monooxygenase (Photinus pyralis) (UniProt P08659). The assay is described as follows: inhibition of purified Photinus pyralis luciferase – biochemical, luminescence, purified enzyme, 2006 set, primary screen (AID 1141).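 Also: cell-free assay with purified firefly luciferase at 100 ng per well in PBS; test concentration not given here.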 The conditions noted are these: purified firefly luciferase, SteadyGlo luminescence, 30 min; higher = more signal, called active from +8 up or from −8 down.
Chain of Luciferin 4-monooxygenase (Photinus pyralis) (P08659 whole entry, looked up): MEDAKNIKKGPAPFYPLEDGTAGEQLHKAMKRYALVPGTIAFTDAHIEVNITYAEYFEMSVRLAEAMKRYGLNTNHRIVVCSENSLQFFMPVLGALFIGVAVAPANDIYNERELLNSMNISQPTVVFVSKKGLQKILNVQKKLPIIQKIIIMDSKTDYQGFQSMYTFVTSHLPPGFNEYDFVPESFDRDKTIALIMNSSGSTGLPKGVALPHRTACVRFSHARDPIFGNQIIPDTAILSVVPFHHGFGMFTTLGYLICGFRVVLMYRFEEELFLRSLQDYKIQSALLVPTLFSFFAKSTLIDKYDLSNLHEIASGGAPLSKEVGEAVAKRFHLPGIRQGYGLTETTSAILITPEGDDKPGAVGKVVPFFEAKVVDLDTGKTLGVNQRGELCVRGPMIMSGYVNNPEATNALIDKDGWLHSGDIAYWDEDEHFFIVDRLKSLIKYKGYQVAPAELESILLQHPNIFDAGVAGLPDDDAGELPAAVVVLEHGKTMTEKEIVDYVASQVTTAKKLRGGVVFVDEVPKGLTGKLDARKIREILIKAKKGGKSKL

Active and inactive are the calls of the source.

Chain of Albumin (Bos taurus) (P02769 whole entry, looked up): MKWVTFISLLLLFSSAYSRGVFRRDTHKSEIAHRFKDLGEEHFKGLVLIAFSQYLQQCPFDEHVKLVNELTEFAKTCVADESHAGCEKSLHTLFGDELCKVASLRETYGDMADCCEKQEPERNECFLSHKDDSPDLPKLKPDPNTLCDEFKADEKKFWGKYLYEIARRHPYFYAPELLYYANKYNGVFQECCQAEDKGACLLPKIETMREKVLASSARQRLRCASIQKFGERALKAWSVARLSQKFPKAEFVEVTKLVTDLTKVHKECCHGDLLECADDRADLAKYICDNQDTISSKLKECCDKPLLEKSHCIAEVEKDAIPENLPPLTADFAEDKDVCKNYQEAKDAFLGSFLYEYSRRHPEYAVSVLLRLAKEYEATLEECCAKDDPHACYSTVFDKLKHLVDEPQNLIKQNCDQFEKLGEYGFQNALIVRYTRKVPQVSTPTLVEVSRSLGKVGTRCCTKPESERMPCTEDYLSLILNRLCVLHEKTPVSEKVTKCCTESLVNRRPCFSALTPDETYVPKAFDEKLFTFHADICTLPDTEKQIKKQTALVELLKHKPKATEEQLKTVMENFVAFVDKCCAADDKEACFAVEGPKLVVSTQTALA
Chain of Fibroblast growth factor 2 (Homo sapiens) (P09038 whole entry, looked up): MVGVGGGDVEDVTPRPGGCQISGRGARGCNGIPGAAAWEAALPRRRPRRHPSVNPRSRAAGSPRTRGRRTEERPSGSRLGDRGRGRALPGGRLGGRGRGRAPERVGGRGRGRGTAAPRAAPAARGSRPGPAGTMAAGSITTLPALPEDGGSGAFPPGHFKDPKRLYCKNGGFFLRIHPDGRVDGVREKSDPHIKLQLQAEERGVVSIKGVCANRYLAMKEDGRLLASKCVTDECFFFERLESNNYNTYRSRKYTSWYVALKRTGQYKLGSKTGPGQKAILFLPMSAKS
Chain of Concanavalin-A (Canavalia ensiformis) (P02866 whole entry, looked up): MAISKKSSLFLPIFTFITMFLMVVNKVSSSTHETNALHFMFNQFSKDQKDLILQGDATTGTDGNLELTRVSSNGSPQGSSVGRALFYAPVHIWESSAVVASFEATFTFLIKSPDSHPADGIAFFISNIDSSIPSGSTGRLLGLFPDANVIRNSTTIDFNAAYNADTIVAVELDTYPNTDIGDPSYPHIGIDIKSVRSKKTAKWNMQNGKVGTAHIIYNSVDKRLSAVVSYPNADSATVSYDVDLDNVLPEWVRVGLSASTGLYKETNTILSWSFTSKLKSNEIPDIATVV

Consider `CC(C)(C)OC(=O)CC[C@@]1(C(=O)NCc2ccccc2)N=C(c2ccc(OCCCO)cc2)O[C@@H]1c1ccccc1`, for which the composite z-score in [1] turned out to be 0.974; in assay [3] it was 0.132; in assay [4], 0.09; in assay [5], 0.655; in assay [6] it was 2.91; in assay [7], 0.494. The composite z-score in assay [8] was 1.3; in [9], -0.416; in [10] it was 1.18; in assay [11], 2.76; in assay [12], 1.25; in assay [13] it was 1.18. For the same compound, the composite z-score in assay [14] was determined as 0.966; in assay [15], 1.16; in assay [16] it was 0.244; in [18] it was 0.353; in assay [19], 1.53. In [2], the composite Z-score is -0.216 (inactive). Also, the results for the z-score in assay [17] and in assay [20] were 0.614 and -1.54 (inactive), respectively.

Consider `CO[C@@H]1COC(=O)[C@H](C)NC(=O)CC=C[C@@H](C)[C@H](NS(=O)(=O)c2ccc(C)cc2)COC(=O)CC=C[C@@H]1C`, for which the composite z-score was -0.471 in [1]; 0.0066 in assay [3]; -0.0554 in assay [4]; -0.185 in assay [5]; 0.0657 in assay [6]; -0.319 in [7]. In addition, the composite z-score in assay [8] was -0.354; in assay [9], -0.0932; in assay [10] it was -0.809; in assay [11], 0.373; in [12], 0.0643; in assay [13], -0.181. Further, the composite z-score is -0.412 in assay [14]; -0.268 in [15]; 0.0544 in assay [16]; -0.0101 in [18]; -0.872 in assay [19]. Moreover, the composite Z-score in assay [2] was 0.237 (inactive). Also, the figures for the z-score in [17] and in [20] were 1.43 and -1.11 (inactive), respectively.

For `Cc1ccc(N2C(=O)c3ccccc3[C@](C)(C(=O)O)[C@@H]2c2ccc(CO)cc2)nc1`, the composite z-score was -1.29 in assay [1]; -0.414 in assay [3]; -0.228 in [4]; 0.289 in assay [5]; -0.471 in assay [6]; 0.067 in assay [7]. Besides, the composite z-score in assay [8] was -1.17; in [9] it was -1.77; in [10], -1.14; in assay [11], -0.763; in [12], -0.914; in assay [13], -0.594. Moreover, the composite z-score in assay [14] is -0.912; in [15] it was -1.04; in [16] it was -1.12; in assay [18] it was -1.28; in assay [19], -0.576. For the same compound, in assay [2], the composite Z-score was -0.313 (inactive). For the same compound, the z-score is 1.08 in assay [17] and -1.46 (inactive) in assay [20].

In the case of `O=C1c2ccccc2[C@@]2(Cc3ccccc3N(CC(F)(F)F)C2=O)[C@H](c2ccc(CO)cc2)N1C1CCCCC1`, the composite z-score in [1] is -0.976; in assay [3] it was 0.157; in [4] it was -0.122; in assay [5], 0.807; in assay [6], 0.31; in [7] it was 0.48. The composite z-score is 0.588 in [8]; 0.759 in [9]; 0.709 in [10]; -0.194 in assay [11]; -0.07 in assay [12]; -0.103 in assay [13]. The composite z-score in assay [14] was -0.243; in assay [15], 1.06; in assay [16], 1.06; in [18], 0.531; in [19], -0.643. In addition, the composite Z-score in [2] is -0.336 (inactive). For the same compound, the z-score was 0.835 in assay [17] and -0.637 (inactive) in assay [20].

Regarding `C=CCC(OC(C)=O)[C@@H]1[C@@H](N(Cc2cc3ccccc3o2)C(=O)Cc2ccc(F)cc2)c2cc(OCCCO)ccc2N1C(=O)c1ccc(-c2ccccc2)cc1` (stereo not given in full), the composite z-score in [1] is -0.182; in assay [3], -0.0881; in assay [4], 0.0017; in [5] it was -0.309; in [6], 0.125; in assay [7], -0.546. Also, the composite z-score in [8] was -0.533; in assay [9], -0.26; in assay [10], -0.764; in assay [11], -1.6; in assay [12], -0.844; in [13], -0.341. Also, the composite z-score in [14] is -1.2; in assay [15] it was 0.0166; in assay [16], -0.287; in assay [18], -0.234; in [19] it was -0.681. For the same compound, the composite Z-score in [2] is -0.765 (inactive). Moreover, the values for the z-score in assay [17] and in assay [20] were 2.35 and -1.06 (inactive), respectively.

These data come from PubChem BioAssay.
